According to the supplement of paper PMC7057948, “A genome-wide approach for identification and characterisation of metabolite-inducible systems” (Nature Communications, 2020):

test system: HpdA/P_H16_RS24175 L-tyrosine biosensor (pEH158); assay: relative induction of RFP reporter vs primary effector (background-corrected); higher = stronger activation of the biosensor; conditions: inducer concentration 5 mM; 6 h; Cupriavidus necator H16; minimal medium + 0.4% gluconate
Experimental: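 C. necator H16 strains, each carrying one of 21 transcription factor/inducible promoter–mRFP biosensor plasmids, were grown in minimal medium in 96-well plates (robotic platform). Each was exposed to 46 structurally or metabolically related compounds at 5 mM at 30 °C. OD-normalised RFP fluorescence was read 6 h later and expressed as relative induction (%) = 100 × (FL compound − FL uninduced)/(FL primary inducer − FL uninduced); mean of n=4.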
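Also: RFP excited at 585 nm with emission read at 620 nm, culture medium blanks subtracted from fluorescence and absorbance prior to normalisation.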

Structure (SMILES)	relative induction of RFP reporter
O=C(O)C[C@H](O)C(=O)O [L-malate]	-0.0258%
Oc1cccc(O)c1 [resorcinol]	-0.0108%
O=C(O)C(O)C(=O)O [tartronic acid]	-0.0907%
Cn1cnc2c1c(=O)[nH]c(=O)n2C [theobromine]	0.0337%
NCC(=O)O [glycine]	-0.0404%
O=c1[nH]cnc2nc[nH]c12 [hypoxanthine]	-0.0963%
Oc1ccccc1O [catechol]	0.0942%
O=C(O)c1cc(=O)c2ccccc2[nH]1 [kynurenate]	-0.151%
C[C@@H](O)C(=O)O [D-lactate]	-0.202%
O=S(=O)(O)CCO [isethionate]	-0.112%
CCCC(=O)O [butyric acid]	-0.166%
NCCc1ccc(O)c(O)c1 [dopamine]	-0.023%
O=C(O)C(O)c1ccccc1 (stereo not given) [mandelic acid]	0.0552%
CCC(=O)O [propanoate]	-0.0944%
Oc1ccccc1 [phenol]	-0.0814%
O=C(O)CC(=O)C(=O)O [oxaloacetate]	-0.115%
O=C(O)c1c(O)cccc1O [2,6-dihydroxybenzoate]	0.0687%
O=C(O)/C=C/C(=O)O [fumarate]	-0.0945%
C[C@H](N)C(=O)O [L-alanine]	-0.194%
Cn1c(=O)c2c(ncn2C)n(C)c1=O [caffeine]	0.103%

Structure (SMILES)	relative induction of RFP reporter
O=C(O)CC(CC(=O)O)C(=O)O [tricarballylate]	-0.173%
O=c1cc[nH]c(=O)[nH]1 [uracil]	-0.0253%
OC[C@@H](O)[C@@H](O)[C@H](O)[C@H](O)CO [D-mannitol]	-0.117%
NCC(N)C(=O)O (stereo not given) [2,3-diaminopropanoate]	0.123%
O=C(O)c1cccnc1 [nicotinate]	-0.141%
CC(N)CC(=O)O (stereo not given) [3-aminobutanoate]	-0.135%
NC(C(=O)O)c1ccccc1 (racemic) [D,L-2-phenylglycine]	0.0147%
C[C@H](O)C(=O)O [L-lactate]	-0.188%
O=C(O)C1=C[C@@H](O)[C@@H](O)[C@H](O)C1 [shikimate]	0.167%
NC(=O)CC[C@H](N)C(=O)O [L-glutamine]	-0.216%
O=C(O)[C@@H](O)[C@@H](O)[C@H](O)[C@@H](O)C(=O)O [glucarate]	-0.0077%
Oc1ccc(O)cc1 [hydroquinone]	0.0801%
O=C(O)C1=CCCCC1 [cyclohexene-1-carboxylate]	0.0248%
O=C(O)C1CCCC1 [cyclopentane-1-carboxylate]	0.108%
O=CC(=O)O [glyoxylate]	-0.0503%
N[C@@H](CC(=O)O)C(=O)O [L-aspartate]	-0.107%
O=C(O)c1ccc(O)cc1 [4-hydroxybenzoate]	-0.0931%
CC(=O)CCC(=O)O [levulinic acid]	-0.244%
NCCS(=O)(=O)O [taurine]	-0.19%
O=C(O)CNC(=O)c1ccccc1 [N-benzoylglycine]	-0.186%
